We go through five molecules from the supplement of paper PMC4022240.

± gives the standard deviation.

T1: HaloTag-ATRX ADD domain (163-292)
T1 chain: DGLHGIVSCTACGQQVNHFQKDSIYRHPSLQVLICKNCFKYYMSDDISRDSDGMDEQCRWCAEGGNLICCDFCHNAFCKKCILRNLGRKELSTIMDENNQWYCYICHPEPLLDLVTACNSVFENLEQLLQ

B1: Unmod H2B variant P D P A K S A P A P K K G (peptide)
chain: PDPAKSAPAPKKG
B2: Unmod H2B variant A P K K G S K K A V T K A (peptide)
chain: APKKGSKKAVTKA
B3: Unmod H2B variant P E P V K S A P V P K K G (peptide)
chain: PEPVKSAPVPKKG
B4: Unmod H2A variant R N D E E L N K L L G G V (peptide)
chain: RNDEELNKLLGGV
B5: Unmod H2A variant R N D E E L N K L L G R V (peptide)
chain: RNDEELNKLLGRV

The first assay has as its target T1, HaloTag-ATRX ADD domain (163-292). Briefly: peptide microarray binding signal (635 nm), min-max normalized on array (fraction of array maximum); higher = stronger binding. The note with it: peptide region: Unmod H2B variant; binder concentration: 50 nM. The gist of the method:
(§1)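 Two probe formats were used for 1 h at 4°C: biotin-labelled HaloTag reader fusions (10 nM to 1 μM) with streptavidin-Alexa Fluor 647, and rabbit histone antibodies (1:10,000 to 1:2,000) with anti-rabbit Alexa 647. Both were applied to nitrocellulose arrays of histone 13-mer peptide–cellulose conjugates printed in triplicate with a Cy3 tracer and blocked overnight at 4°C. Signal was read at 635 nm and misprints at 532 nm on an Axon GenePix 4000B. Binding signal is expressed as the triplicate-spot mean intensity, min-max scaled for each library.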
On to B1, for which the “peptide microarray binding signal” value is 0.0068 ± 0.00035.
On the same count and under the same terms, to B2 belongs 0.00705 ± 0.00011.
With B3, the “peptide microarray binding signal” value turned out to be 0.007868 ± 4.2e-05.

Staying with this assay, now noted: peptide region: Unmod H2B variant; binder concentration: 500 nM.
For the molecule B1, the “peptide microarray binding signal” value was 0.00538 ± 0.00012.
The same measure, in the same setting: the same measure for B2: 0.00729 ± 0.00014; for B3: 0.0166 ± 0.00043.

The target of the next assay is HaloTag-ING2 PHD (mouse Ing2 200-280). The assay is described as above. The note with it: peptide region: Unmod H2B variant; binder concentration: 10 nM. A digest of the protocol: as §1
In the case of B1, the “peptide microarray binding signal” value worked out at 0.00358 ± 0.00019.
With B2, the “peptide microarray binding signal” value came out at 0.00185 ± 1.9e-05.
As to B3, the “peptide microarray binding signal” value was 0.00889 ± 0.00055.

Still in this assay, the particulars now being: peptide region: Unmod H2B variant; binder concentration: 100 nM.
Regarding B1, the “peptide microarray binding signal” value worked out at 0.004039 ± 3.4e-05.
As to B2, the “peptide microarray binding signal” value was found to be 0.00446 ± 0.00013.
B3: the “peptide microarray binding signal” value worked out at 0.0274 ± 0.0037.

The next assay concerns the target anti-H3K4me3 antibody ab8580. The description is as above. Conditions: peptide region: Unmod H2B variant; binder concentration: 1:2,000 dilution. A digest of the protocol: as §1
Turning to B1, the “peptide microarray binding signal” value turned out to be 0.000868 ± 7.8e-05.
Take B2: the “peptide microarray binding signal” value worked out at 0.000529 ± 1.4e-05.
As to B3, the “peptide microarray binding signal” value came out at 0.00279 ± 0.00019.

Staying with this assay, now noted: peptide region: Unmod H2B variant; binder concentration: 1:10,000 dilution.
As to B1, the “peptide microarray binding signal” value was 0.00097 ± 9.9e-06.
For B2, the “peptide microarray binding signal” value was 0.000571 ± 1.1e-05.
For the molecule B3, the “peptide microarray binding signal” value is 0.00251 ± 0.00026.

In a further assay the target is anti-H3K9me3 antibody ab8898. Described as above. Conditions: peptide region: Unmod H2B variant; binder concentration: 1:2,000 dilution. The gist of the method:
as §1
B1: the “peptide microarray binding signal” value amounted to 0.000453.
As for B2, the “peptide microarray binding signal” value turned out to be 0.000211 ± 2.2e-06.
As to B3, the “peptide microarray binding signal” value came out at 0.000997 ± 6.3e-05.

Staying with this assay, now noted: peptide region: Unmod H2B variant; binder concentration: 1:10,000 dilution.
With B1, the “peptide microarray binding signal” value turned out to be 0.00075 ± 7.9e-06.
On the same count and under the same terms, to B2 belongs 0.000461; to B3, 0.00144 ± 5.1e-05.

A further assay addresses T1, HaloTag-ATRX ADD domain (163-292). The description is as above. The note with it: peptide region: Unmod H2A variant; binder concentration: 50 nM. A digest of the protocol:
as §1
B4: the “peptide microarray binding signal” value is 0.0156 ± 0.00038.
As for B5, the “peptide microarray binding signal” value was 0.0189 ± 0.0014.

Still in this assay, the particulars now being: peptide region: Unmod H2A variant; binder concentration: 500 nM.
For B4, the “peptide microarray binding signal” value was 0.0164 ± 0.00093.
In the case of B5, the “peptide microarray binding signal” value came out at 0.00157 ± 0.00011.

The next assay concerns the target HaloTag-ING2 PHD (mouse Ing2 200-280). Described as above. The note with it: peptide region: Unmod H2A variant; binder concentration: 10 nM. The gist of the method: as §1
With B4, the “peptide microarray binding signal” value stood at 0.00412 ± 5.7e-05.
Take B5: the “peptide microarray binding signal” value worked out at 0.00269 ± 9.9e-05.

The assay is the same for the next values; noted with them: peptide region: Unmod H2A variant; binder concentration: 100 nM.
For B4, the “peptide microarray binding signal” value is 0.00397 ± 0.0011.
As for B5, the “peptide microarray binding signal” value stood at 0.0085 ± 0.00045.

In a further assay the target is anti-H3K4me3 antibody ab8580. Described as above. Conditions: peptide region: Unmod H2A variant; binder concentration: 1:2,000 dilution. A digest of the protocol:
as §1
For B4, the “peptide microarray binding signal” value was found to be 0.0091 ± 0.00022.
Same read-out and setting: to B5 belongs 0.000189 ± 4.1e-06.

Staying with this assay, now noted: peptide region: Unmod H2A variant; binder concentration: 1:10,000 dilution.
For the molecule B4, the “peptide microarray binding signal” value was 0.00171 ± 3.3e-05.
Still for that read-out and setting: the same measure for B5: 0.0016 ± 9.6e-05.

The next assay has as its target anti-H3K9me3 antibody ab8898. The description is as above. Conditions: peptide region: Unmod H2A variant; binder concentration: 1:2,000 dilution. A digest of the protocol:
as §1
As to B4, the “peptide microarray binding signal” value was 0.0018 ± 0.00014.
Regarding B5, the “peptide microarray binding signal” value amounted to 0.000604 ± 2e-05.

Still in this assay, the particulars now being: peptide region: Unmod H2A variant; binder concentration: 1:10,000 dilution.
With B4, the “peptide microarray binding signal” value is 0.00259 ± 6.1e-05.
For B5, the “peptide microarray binding signal” value was 0.00173 ± 3.3e-05.
